Data: PubChem BioAssay
For part of these data: Entries with a potency or affinity are not part of this list. Activity calls are given as the source filed them.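 Rule for the calls, unless noted: active = primary screen activator hit with a dose response curve and TRPC4 channel activation at any tested dose; inactive = no activation, no dose response, or not a primary hit.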

Key:
[1] = system: TRPC4 beta (transient receptor potential cation channel C4), mouse; assay: activators of mouse TRPC4 channel, confirmation, cell-based, Fluo4 calcium, HEK293 TRPC4beta/mu-opioid, duplicates, 10 µM (AID 2426;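 active = fluorescence ratio normalized to control raised more than 50% in primary screen plus both repeat runs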;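 for activation: percent rise of integrated ratio over buffer wells lacking compound which define 0%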); conditions: Fluo4 calcium fluorescence, at 10 µM; hits give high values
[2] = system: transient receptor potential cation channel C4 beta (TRPC4), mouse; assay: activators of mouse TRPC4 channel, confirmation, cell-based, second round, Fluo4, HEK293 TRPC4beta/mu-opioid, 1 µM (AID 2461;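 active = primary screen active and over 50% activation in each of two duplicate runs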); conditions: Fluo4 calcium fluorescence, at 1 µM; hits give high values
[3] = system: TRPC4 (transient receptor potential cation channel C4 beta), mouse; assay: positive allosteric modulators of mouse TRPC4, confirmation, cell-based, second round, Fluo-4, HEK293 TRPC4beta/mu-opioid, 1 µM (AID 2554;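 active = primary screen hit whose fluorescence ratio, in both repeats, exceeds the weak agonist control mean by 3 SD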); conditions: DAMGO EC20, Fluo-4 calcium flux, at 1 µM; hits give high values
[4] = system: TRPC4 beta (transient receptor potential cation channel C4), mouse; assay: positive allosteric modulators of mouse TRPC4, confirmation, cell-based, Fluo-4, HEK293 TRPC4beta/mu-opioid (AID 2555;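 active = primary screen hit whose calcium fluorescence ratio, in both repeats, exceeds the weak agonist control mean by 3 SD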); conditions: DAMGO EC20, Fluo-4 calcium flux, at 10 µM; hits give high values
[5] = target: Short transient receptor potential channel 4 (Mus musculus) (UniProt Q9QUQ5); assay: inhibitors of mouse TRPC4 channel, confirmation, cell-based, Fluo4, HEK293 TRPC4beta/mu-opioid (AID 2636;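 active = calcium signal cut by more than 3 SD below the full-agonist control yet still positive, in both repeats and the earlier primary screen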); conditions: DAMGO, Fluo4 calcium flux, at 10 µM; hits give high values
[6] = target: Short transient receptor potential channel 4 (Mus musculus) (UniProt Q9QUQ5); assay: inhibitors of mouse TRPC4 channel, confirmation, cell-based, second round, Fluo4, HEK293 TRPC4beta/mu-opioid, 1 µM (AID 2637;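 active = calcium signal ratio cut to more than 3 SD under the fully stimulated control mean yet still positive, in both repeats and the primary screen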); conditions: Fluo4 calcium flux, DAMGO, at 1 µM; hits give high values
[7] = target: Short transient receptor potential channel 4 (Mus musculus) (UniProt Q9QUQ5); assay: mouse TRPC4 channel activators, dose response, cell-based, HEK293 TRPC4/mu-opioid, Fluo-4 calcium (AID 434937)
[8] = target: Short transient receptor potential channel 4 (Mus musculus) (UniProt Q9QUQ5); assay: TRPC4 positive allosteric modulators, dose response, cell-based, HEK293 TRPC4/mu-opioid, Fluo-4 calcium, EC20 DAMGO (AID 434941;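 active = earlier screen potentiator hit that boosts the TRPC4 ion channel at some dose, with a dose response; inactive = no potentiation, no dose response, or not a prior hit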;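 note: calcium entry triggered by an EC20 dose of DAMGO at the co-expressed mu-opioid receptor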)
[9] = target: Short transient receptor potential channel 4 (Mus musculus) (UniProt Q9QUQ5); assay: mouse TRPC4 channel inhibitors, dose response, cell-based, HEK293 TRPC4/mu-opioid, Fluo-4 calcium (AID 434942;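 active = primary screen inhibitor hit that blocks the TRPC4 channel at some tested dose, yielding a dose curve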)
[10] = target: Short transient receptor potential channel 6 (Mus musculus) (UniProt Q61143); assay: inhibition of mouse TRPC6 channel, confirmation, selectivity assay for TRPC4 inhibitor project, cell-based, HEK293, membrane potential dye, duplicate (AID 434948;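 active = active in primary screen and both duplicates, each dropping signal beyond three positive-control SD with fluorescence still positive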); conditions: HEK293 TRPC6, membrane potential dye fluorescence, at 10 µM, stimulated with maximal-effect acetylcholine; hits give high values
[11] = target: Short transient receptor potential channel 6 (Mus musculus) (UniProt Q61143); assay: activation of mouse TRPC6 channel, confirmation, selectivity assay for TRPC4 activator project, cell-based, HEK293, membrane potential dye, duplicate (AID 434950;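 active = membrane potential signal rise above negative control mean plus 3 SD in both duplicates, also active in the earlier TRPC4 screen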); conditions: HEK293 TRPC6, membrane potential fluorescence, at 10 µM; hits give high values
[12] = target: Short transient receptor potential channel 6 (Mus musculus) (UniProt Q61143); assay: TRPC6 potentiation by TRPC4 potentiator hits, confirmation, selectivity assay for TRPC4 potentiator project, HEK293 cells, membrane potential dye, duplicate (AID 434952;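 active = compound raising the membrane signal above positive-control mean plus 3 SD in both repeats, and a primary screen hit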); conditions: HEK293 TRPC6, membrane potential dye fluorescence, at 10 µM, maximal acetylcholine added after compound; hits give high values
[13] = target: Short transient receptor potential channel 4 (Mus musculus) (UniProt Q9QUQ5); assay: calcium flux activators in TRPC4/5HT1a cells, counter-screen for TRPC4 activator project, cell-based, second counter screen, HEK293 TRPC4/5HT1a, Fluo-4 (AID 434977;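 active = calcium signal rise above buffer-control mean plus 5 SD in both duplicates, and also a hit in the primary screen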;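 for activation: plate controls were assay buffer for no effect and maximal serotonin response for full effect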); conditions: Fluo-4 calcium flux, at 10 µM; hits give high values
[14] = calcium flux inhibitors in TRPC4/5HT1a cells, confirmation, counter-screen for TRPC4 inhibitor project, cell-based, second counter screen, HEK293 TRPC4/5HT1a, Fluo-4 (AID 434978;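 active = primary screen active whose calcium signal fell more than 3 SD beyond the full-serotonin control mean in both duplicate plates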;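 note: serotonin given first at submaximal then at maximal dose after compound preincubation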); conditions: Fluo-4 calcium flux, at 10 µM, serotonin added to trigger calcium flux; hits give high values
[15] = system: TRPC4 (mouse), co-expressed with 5HT1a in HEK293; assay: calcium flux potentiators in TRPC4/5HT1a cells, confirmation, counter-screen for TRPC4 potentiator project, cell-based, second counter screen, HEK293 TRPC4/5HT1a, Fluo-4 (AID 434979;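 active = signal rise over 3 SD above mean of control wells given weak agonist, in both repeats and first screen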); conditions: Fluo-4 calcium flux, at 10 µM, serotonin added at its EC20 dose; hits give high values
[16] = calcium flux activation in mu-opioid HEK293 cells, confirmation, counter-screen for TRPC4 activator project, cell-based, HEK293 mu-opioid receptor line (AID 449723;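 active = hit in primary screen, with calcium signal over 5 SD above buffer well mean in both duplicates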;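 note: counter screen cells carry the mu-opioid receptor alone and lack TRPC4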); conditions: Fluo-4 calcium fluorescence, at 10 µM; hits give high values
[17] = calcium flux enhancement in mu-opioid HEK293 cells, confirmation, counter-screen for TRPC4 allosteric potentiator project, cell-based, HEK293 mu-opioid receptor line (AID 449724;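 active = calcium signal rise more than 3 SD above the low-dose agonist control mean, in both duplicate plates and the primary screen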); conditions: Fluo-4 calcium flux, at 10 µM, compound added before EC20 DAMGO stimulus; hits give high values

Chain of Short transient receptor potential channel 6 (Mus musculus) (Q61143 whole entry, looked up): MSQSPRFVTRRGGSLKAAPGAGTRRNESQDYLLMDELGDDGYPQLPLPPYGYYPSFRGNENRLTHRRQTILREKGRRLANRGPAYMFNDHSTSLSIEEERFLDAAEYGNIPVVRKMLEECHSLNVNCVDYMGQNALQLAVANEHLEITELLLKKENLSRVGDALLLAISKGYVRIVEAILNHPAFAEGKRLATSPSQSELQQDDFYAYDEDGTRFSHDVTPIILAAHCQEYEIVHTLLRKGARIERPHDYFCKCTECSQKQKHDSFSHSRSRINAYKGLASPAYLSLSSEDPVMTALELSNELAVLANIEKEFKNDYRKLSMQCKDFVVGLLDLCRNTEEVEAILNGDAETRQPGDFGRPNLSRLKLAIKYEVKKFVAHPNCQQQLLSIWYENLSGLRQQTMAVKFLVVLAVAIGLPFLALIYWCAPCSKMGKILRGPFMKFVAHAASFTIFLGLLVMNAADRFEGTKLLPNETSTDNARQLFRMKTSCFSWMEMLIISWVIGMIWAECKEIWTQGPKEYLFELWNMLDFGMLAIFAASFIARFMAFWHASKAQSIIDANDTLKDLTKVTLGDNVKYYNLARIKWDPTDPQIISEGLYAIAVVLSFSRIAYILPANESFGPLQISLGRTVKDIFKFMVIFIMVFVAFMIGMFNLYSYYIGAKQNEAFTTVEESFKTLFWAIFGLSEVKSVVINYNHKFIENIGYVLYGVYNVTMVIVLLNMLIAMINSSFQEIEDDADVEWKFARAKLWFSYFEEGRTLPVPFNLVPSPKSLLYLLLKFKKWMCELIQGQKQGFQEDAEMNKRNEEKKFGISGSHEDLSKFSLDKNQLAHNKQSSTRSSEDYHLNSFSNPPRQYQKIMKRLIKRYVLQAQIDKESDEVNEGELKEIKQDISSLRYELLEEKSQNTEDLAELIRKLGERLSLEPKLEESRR
Chain of Short transient receptor potential channel 4 (Mus musculus) (Q9QUQ5 whole entry, looked up): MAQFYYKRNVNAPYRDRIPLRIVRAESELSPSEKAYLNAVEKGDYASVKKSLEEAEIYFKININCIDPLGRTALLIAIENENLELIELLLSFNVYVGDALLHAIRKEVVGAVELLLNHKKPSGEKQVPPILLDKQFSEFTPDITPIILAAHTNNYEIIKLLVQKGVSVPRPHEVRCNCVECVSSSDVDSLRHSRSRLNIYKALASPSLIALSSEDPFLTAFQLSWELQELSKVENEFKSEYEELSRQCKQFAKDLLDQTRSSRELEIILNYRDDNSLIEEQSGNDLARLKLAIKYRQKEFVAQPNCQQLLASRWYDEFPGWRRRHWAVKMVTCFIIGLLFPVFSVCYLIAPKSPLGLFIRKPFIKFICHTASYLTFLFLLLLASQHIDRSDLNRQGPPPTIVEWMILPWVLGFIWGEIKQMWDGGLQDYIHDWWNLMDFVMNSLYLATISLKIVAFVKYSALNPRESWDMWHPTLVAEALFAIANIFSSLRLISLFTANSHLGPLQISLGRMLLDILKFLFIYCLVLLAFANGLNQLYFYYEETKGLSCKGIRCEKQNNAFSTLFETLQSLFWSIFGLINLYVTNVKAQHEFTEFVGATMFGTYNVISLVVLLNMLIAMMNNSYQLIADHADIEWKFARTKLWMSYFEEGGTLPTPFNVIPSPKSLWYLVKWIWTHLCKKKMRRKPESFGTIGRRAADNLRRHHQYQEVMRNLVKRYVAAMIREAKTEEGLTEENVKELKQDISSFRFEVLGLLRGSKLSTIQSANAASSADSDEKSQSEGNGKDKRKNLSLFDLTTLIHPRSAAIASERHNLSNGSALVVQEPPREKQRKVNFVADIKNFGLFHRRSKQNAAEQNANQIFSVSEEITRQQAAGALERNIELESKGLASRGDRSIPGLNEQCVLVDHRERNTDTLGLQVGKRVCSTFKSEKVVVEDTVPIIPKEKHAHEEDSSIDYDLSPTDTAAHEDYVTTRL

Cc1ccc(Cn2c(=N)c(C(=O)NC3CCCCC3)cc3c(=O)n4ccccc4nc32)cc1
inactive: outcome [1] | outcome [2] | outcome [3] | outcome [5] | outcome [6] | outcome [7] | outcome [8] | outcome [9] | outcome [10] | outcome [11] | outcome [12] | outcome [13] | outcome [14] | outcome [15] | outcome [16] | outcome [17]
active: potentiation [4] 26%

Cc1cc(C)cc(NC(=O)c2nnn(Cc3cc(C)ccc3C)c2N)c1
active: potentiation [4] 16% | potentiation [15] 27.4%
inactive: outcome [1] | outcome [2] | outcome [3] | outcome [5] | outcome [6] | outcome [7] | outcome [8] | outcome [9] | outcome [10] | outcome [11] | outcome [12] | outcome [13] | outcome [14] | outcome [16] | outcome [17]

CN1CCN(NC(=O)Nc2cc(Cl)cc(Cl)c2)CC1
active: potentiation [4] 29%
inactive: outcome [1] | outcome [2] | outcome [3] | outcome [5] | outcome [6] | outcome [7] | outcome [8] | outcome [9] | outcome [10] | outcome [11] | outcome [12] | outcome [13] | outcome [14] | outcome [15] | outcome [16] | outcome [17]

NS(=O)(=O)c1ccc(NN=C2CCN(Cc3ccccc3)CC2)c([N+](=O)[O-])c1
active: potentiation [15] 16.3%
inactive: outcome [1] | outcome [2] | outcome [3] | outcome [4] | outcome [5] | outcome [6] | outcome [7] | outcome [8] | outcome [9] | outcome [10] | outcome [11] | outcome [12] | outcome [13] | outcome [14] | outcome [16] | outcome [17]

CC(C)C(=O)N1CCN(c2nc(-c3ccccc3)c3c(c2C#N)CCCC3)CC1
inactive: outcome [1] | outcome [2] | outcome [3] | outcome [5] | outcome [6] | outcome [7] | outcome [8] | outcome [9] | outcome [10] | outcome [11] | outcome [12] | outcome [13] | outcome [14] | outcome [16] | outcome [17]
active: potentiation [4] 26% | potentiation [15] 29.4%

Cc1cccc(OCCn2c(=O)sc3ccccc32)c1
inactive: outcome [1] | outcome [2] | outcome [3] | outcome [4] | outcome [5] | outcome [6] | outcome [7] | outcome [8] | outcome [9] | outcome [10] | outcome [11] | outcome [12] | outcome [13] | outcome [14] | outcome [15] | outcome [16] | outcome [17]

CCOC(=O)c1c(C(F)(F)C(F)(F)C(F)(F)C(F)(F)F)n[nH]c1C
inactive: outcome [1] | outcome [2] | outcome [3] | outcome [4] | outcome [5] | outcome [6] | outcome [7] | outcome [8] | outcome [9] | outcome [10] | outcome [11] | outcome [12] | outcome [13] | outcome [14] | outcome [15] | outcome [16] | outcome [17]

COc1ccc(Cc2noc(CN(C)CC3CCN(Cc4ccccc4)CC3)n2)cc1OC
inactive: outcome [1] | outcome [2] | outcome [3] | outcome [4] | outcome [5] | outcome [6] | outcome [7] | outcome [8] | outcome [9] | outcome [10] | outcome [11] | outcome [12] | outcome [13] | outcome [14] | outcome [15] | outcome [16] | outcome [17]

O=C(Nc1ccc2c(c1)OCO2)c1cnn2cccnc12
active: potentiation [4] 38% | potentiation [15] 48.5%
inactive: outcome [1] | outcome [2] | outcome [3] | outcome [5] | outcome [6] | outcome [7] | outcome [8] | outcome [9] | outcome [10] | outcome [11] | outcome [12] | outcome [13] | outcome [14] | outcome [16] | outcome [17]

COc1ccc(C2CC(=O)c3cnc(N4CCN(Cc5ccccc5)CC4)nc3C2)cc1 (stereo not given)
inactive: outcome [1] | outcome [2] | outcome [3] | outcome [4] | outcome [5] | outcome [6] | outcome [7] | outcome [8] | outcome [9] | outcome [10] | outcome [11] | outcome [12] | outcome [13] | outcome [14] | outcome [16] | outcome [17]
active: potentiation [15] 14.7%

c1ccc(C2(CN3CCNC[C@H]3Cc3cccc4ccccc34)CC2)cc1
inactive: outcome [2] | outcome [3] | outcome [4] | outcome [5] | outcome [6] | outcome [7] | outcome [8] | outcome [9] | outcome [10] | outcome [11] | outcome [12] | outcome [14] | outcome [15] | outcome [16] | outcome [17]
active: activation [1] 161% | activation [13] 5.82%

COC(=O)/C=C1\SC(=NC(=O)c2cccc(Cl)c2)NC1=O
inactive: outcome [1] | outcome [2] | outcome [3] | outcome [4] | outcome [6] | outcome [7] | outcome [8] | outcome [9] | outcome [10] | outcome [11] | outcome [12] | outcome [13] | outcome [14] | outcome [15] | outcome [16] | outcome [17]
active: inhibition [5] 76%

Cc1ccc2[nH]c(C)c(CCN(Cc3cccnc3)C(=S)NC(C)(C)C)c2c1
inactive: outcome [1] | outcome [2] | outcome [3] | outcome [4] | outcome [5] | outcome [6] | outcome [7] | outcome [8] | outcome [9] | outcome [10] | outcome [11] | outcome [12] | outcome [13] | outcome [14] | outcome [15] | outcome [16] | outcome [17]

CN1CCN(CC#CCn2c3ccccc3c3ccccc32)CC1
inactive: outcome [1] | outcome [2] | outcome [5] | outcome [6] | outcome [7] | outcome [8] | outcome [9] | outcome [10] | outcome [11] | outcome [12] | outcome [13] | outcome [14] | outcome [16] | outcome [17]
active: potentiation [3] 10% | potentiation [4] 12% | potentiation [15] 38.7%

O=C(c1ccccc1)c1coc2ccc(O)c(CN3CCOCC3)c12
inactive: outcome [1] | outcome [2] | outcome [3] | outcome [4] | outcome [5] | outcome [6] | outcome [7] | outcome [8] | outcome [9] | outcome [10] | outcome [11] | outcome [12] | outcome [13] | outcome [14] | outcome [15] | outcome [16] | outcome [17]
